Bioassay records as filed in PubChem BioAssay.
A selection: hits, their analogues and other compounds. The true share with any hit is near 10%.
FLuc inh: Firefly luciferase inhibition profiling of diverse chemical library using quantitative high-throughput screening; Potency, µM (series often up to 115 µM), most hits filed as inhibitors; purified P. pyralis luciferase, luminescence, biochemical; Luciferin 4-monooxygenase (Photinus pyralis), P08659; 2.5% of 76,000 active; note: nearly all actives have a fitted effect of over 65% in size
Target sequence (P08659 whole entry, looked up): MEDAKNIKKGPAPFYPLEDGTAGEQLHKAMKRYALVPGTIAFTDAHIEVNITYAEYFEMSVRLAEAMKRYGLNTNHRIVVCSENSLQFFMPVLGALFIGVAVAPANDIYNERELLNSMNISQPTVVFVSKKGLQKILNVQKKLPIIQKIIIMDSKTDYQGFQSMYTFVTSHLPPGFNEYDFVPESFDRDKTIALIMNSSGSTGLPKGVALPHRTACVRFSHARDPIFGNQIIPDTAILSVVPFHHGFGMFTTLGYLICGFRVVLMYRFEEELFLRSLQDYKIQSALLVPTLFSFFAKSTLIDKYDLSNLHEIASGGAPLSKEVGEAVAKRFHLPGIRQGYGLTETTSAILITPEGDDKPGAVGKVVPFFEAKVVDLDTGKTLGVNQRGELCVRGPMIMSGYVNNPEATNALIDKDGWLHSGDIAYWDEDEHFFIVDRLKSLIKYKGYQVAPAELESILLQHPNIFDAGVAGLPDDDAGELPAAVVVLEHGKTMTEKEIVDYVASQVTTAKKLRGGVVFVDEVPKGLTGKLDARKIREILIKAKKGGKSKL
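Purified P. pyralis luciferase (10nM final) in 50mM Tris acetate pH 7.5, 10mM Mg acetate, 0.01% Tween-20, 0.05% BSA with 10uM D-luciferin and 10uM ATP. Compounds titrated qHTS. Luminescence imaged on CCD.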
HEK cytotox: Cytotoxic Profiling in HEK 293 Cell Line of Diverse Libraries Using Quantitative High-Throughput Screening | HEK 293 viability, ATP luminescence (CellTiter-Glo), 48-72 h | Potency, µM (top dose mostly 115 µM), without a hit: at the highest dose activity change, negative = cytotoxicity, usual class: inhibitors | 6.6% of 94,000 active; note: nearly all actives have a fitted effect of over 60% in size
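Pintool-delivered compounds were incubated with HEK 293 cells (250 cells/well) at 37 degree Celsius for 48 or 72 hr. ATP-dependent luminescence (CellTiter-Glo) then reported remaining viable cells.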
NPR1 antag: Natriuretic polypeptide receptor (hNpr1) antagonism - Primary qHTS. Potency, µM (series often up to 46.3 µM), without a hit: top-dose activity change, negative = inhibition, actives largely listed as inhibitors. HEK293 hNpr1 GloSensor cGMP, ANP-stimulated luminescence. 1.6% of 76,000 active. AID 1347048, 2019; calls by dose curve; note: nearly all actives have a fitted effect of over 60% in size
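HEK293 cells stably expressing human Npr1 and cGMP GloSensor pGS-40F, loaded 2 h with 2% GloSensor reagent, given compound 30 min at room temperature. Luminescence read before and 20 min after 0.1 nM hNppA.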
GPT2 inh: Primary qHTS assay for inhibitors of Glutamate pyruvate transaminase 2 (GPT2); Recombinant GPT2, coupled pyruvate oxidase/HRP Amplex Red fluorescence; Potency, µM (series often up to 57.7 µM), for inactives: at the highest dose activity change, negative = inhibition, most hits filed as inhibitors; 0.25% of 100,000 active; note: nearly all actives have a fitted effect of over 60% in size
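Recombinant GPT2 (10ng/uL) with 250uM a-KG and 2mM L-alanine, 30 min at room temperature, in HEPES pH 7.5 buffer. Pyruvate detected by pyruvate oxidase/HRP/Amplex Red fluorescence after 30 min in the dark; AOA (50uM) as positive control.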
NIH3T3 tox: Cytotoxic Profiling in NIH 3T3 Cell Line of Diverse Libraries Using Quantitative High-Throughput Screening. NIH 3T3 viability, CellTiter-Glo ATP luminescence, 48-72 h. Potency, µM (series often up to 96.7 µM), for the others: top-dose activity change, negative = cytotoxicity, usual class: inhibitors. 4.3% of 94,000 active; note: nearly all actives have a fitted effect of over 55% in size
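Mouse fibroblast NIH 3T3 cells, 400 per well, received compound via pintool and were incubated for 48 or 72 hr prior to CellTiter-Glo ATP luminescence measurement.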
Starred values were filed as active, the others as inactive; i = inactive; ? = inconclusive; · = no result shown; ! = not confirmed by another sample; [ ] = dose if it differs, or a comment. Unless noted, calls come from the whole dose curve; as a rule, active = well fitted curve in the direction sought with a large enough effect; inconclusive = small, poorly fitted or top-dose-only effect, or another doubt; inactive = no such curve, though single readings can be large; an effect the other way counts as inactive or inconclusive. % is set by controls: 0 for no effect and ±100 for the full control effect; potency is the fitted concentration of half-maximal effect.

SMILES	FLuc inh	HEK cytotox	NPR1 antag	GPT2 inh	NIH3T3 tox
CSc1ccc(-c2cccc(C(=O)NCCNC(=O)N(C)C)c2)cc1	·	25.1µM*	·	i	?
CN1CCCN(S(=O)(=O)c2ccc(Cl)cc2)c2ccccc21	i	?	-0.3%	-8.1%	?
COc1cccc(CNC(=O)c2c(C)oc3ccn(Cc4ccc(F)cc4)c(=O)c23)c1	i	39.8µM*	-18.9%	i	?
O=C(Nc1ccncn1)[C@@H]1C[C@@H](c2ccc(F)cc2)N(Cc2ccccc2)C1	i	100µM*	-18.1%[70.6 µM]	-27.3%[88.5 µM]	79.4µM*
O=C(NC1CCN(Cc2ccc(-c3ccsc3)cc2)C1)c1ccccc1F (centres undefined)	·	?	·	-2.4%	?
COCCN1Cc2ccc(NCc3ccccc3)nc2C(C)(C(=O)Nc2ccc(F)cc2)C1 (centres undefined)	i	?	-16.3%	-24.4%	?
O=C(c1ccc2oc(-c3ccncc3Cl)nc2c1)N1CCCCC1	·	?	·	3.5%[88.5 µM]	?
CC(C)(C)c1ccc(-c2cc(C[C@H]3CNCC[C@H]3CC(=O)NCc3cccs3)no2)cc1	i	17.8µM*	-8.4%	?	?
Cc1nnc2ccc(N3CCC(N[S+](=O)([O-])c4ccccc4)CC3)nn12	·	44.7µM*	·	·	31.6µM*
O=C(NCCCc1ccccc1)c1cc(-c2cccc(C(F)(F)F)c2)c2cccn2n1	·	?	·	3.2%	?
CC1(C)C(=O)N(Cc2ccccc2)[C@H]2CN(CC3CCOC3)C[C@H]2[S+]1(=O)[O-] (some centres undefined)	i	i	4.5%[70.6 µM]	3.7%[88.5 µM]	89.1µM*
CNC(=O)c1cc(-c2ccccc2)cc2c1OCCN2Cc1cccnc1	i	?	-3.1%[70.6 µM]	4.2%[88.5 µM]	?
CN(C)CCNC(=O)c1cc(-c2ccccc2F)cc2c1OCCN2Cc1cccnc1	i	63.1µM*	-25.1%[70.6 µM]	-5.2%[88.5 µM]	39.8µM*
COc1ccc(NC(=O)[C@@H]2C[C@H](c3ccc(F)cc3)N(Cc3ccccc3Cl)C2)cn1	i	28.2µM*	-29.7%[70.6 µM]	-2.5%[88.5 µM]	22.4µM*
CN(C)c1ccc(-c2cc3c(ccn3C)c(C(=O)NCc3cccnc3)n2)cc1	?	?	-3.4%[70.6 µM]	-19.7%[88.5 µM]	?
COc1cc(OC)cc(OCc2nc3c(n2Cc2ccccc2)C(=O)N(Cc2ccccc2F)CCN3)c1	i	31.6µM*	-20.8%	-8.7%	?
Cc1nn(-c2ccc(F)cc2)c(Oc2ccccc2F)c1CCC(=O)N(C)C(C)C	i	35.5µM*	-16.0%	-8.9%	?
COc1ccc(OCC2CCCN(C(=O)c3cn(C4CCCCC4)nn3)C2)cc1 (centres undefined)	31.6µM*	?	-3.4%	?	?
O=C(NCC1CCCO1)c1csc(N2CCN(c3ccc(Cl)cc3)CC2)n1 (centres undefined)	i	35.5µM*	?	2.7%	?
CCOc1ccc(C(=O)NC2CCCN(c3cc(-c4ccccc4)[nH]n3)C2)cc1OCC (centres undefined)	i	31.6µM*	-9.4%	-5.6%	?
CNC(=O)c1cc(C2CC2)nc2onc(C3CCCN(C(=O)Cc4ccc(F)cc4)C3)c12 (centres undefined)	·	?	·	·	-21.5%
CC1(c2ccccc2)N(Cc2ccccc2)C(=O)OC12CCN(Cc1ccc(C(=O)O)cc1)CC2 (centres undefined)	·	·	·	1.6%	·
Cc1ccc(-c2cn3c(n2)CO[C@@H](CNCc2ccccc2Cl)C3)cc1	i	89.1µM*	?	-10.0%[88.5 µM]	89.1µM*
C[C@H]1CCCN1C(=O)c1nnc(COc2ccc(Cl)cc2)n1-c1ccccc1	i	79.4µM*	-14.7%[70.6 µM]	-5.2%[88.5 µM]	3.16µM*
Cc1cc(=O)n(CC(=O)Nc2ccc(C)c(Cl)c2)c(N2CCc3ccccc3C2)n1	i	?	-7.4%	0.6%	?
SMILES	FLuc inh	HEK cytotox	NPR1 antag	GPT2 inh	NIH3T3 tox
Cc1ccccc1-n1nc(C)c([C@H]2C=C[C@@H](OC(=O)NC(C)C)C2)c1C	i	?	-12.6%[70.6 µM]	-5.3%[88.5 µM]	25.1µM*
Cc1cc(CNC(=O)c2cccc(F)c2F)c2[nH]c(C)c(C)c2c1	i	35.5µM*	4.5%	-1.3%	?
COc1ccccc1-n1c(=O)c(C(=O)N2CCN(C(=O)c3ccc(Cl)nc3)CC2)nc2cccnc21	·	i	·	3.9%	-2.6%
Cc1noc(C)c1Cc1ccc(C(=O)N2CCC3(CC2)CC(Cc2ccc(F)cc2)CCO3)o1 (centres undefined)	·	28.2µM*	·	i	?
O=C(NC1CCN(c2ccc3nnc(C4CC4)n3n2)C1)c1ccc(C(F)(F)F)cc1 (centres undefined)	·	-11.8%	·	·	-19.0%
O=C(NCc1cccs1)C1CCCN1c1nccc(Nc2ccccc2F)n1 (centres undefined)	·	?	·	-3.6%	?
CC1(COc2cccnc2)COc2ccc(C(=O)Nc3cccc(Cl)c3)cc2N1 (centres undefined)	?	22.4µM*	28.2µM*	?	?
O=C(c1cc(F)cc(F)c1)N1C[C@@H](CO)[C@H](c2nc(C3CC3)no2)C1	i	i	-2.3%	i	-9.3%
CC(=O)c1ccc(NC(=O)O[C@@H]2CO[C@H]3[C@@H]2OC[C@@H]3NC(=S)NC2CCCCC2)cc1	i	79.4µM*	-19.4%	-2.7%	-20.1%
COc1ccccc1-c1cc(-c2ccncc2)c2cncn2c1	i	89.1µM*	-23.0%[70.6 µM]	0.2%[88.5 µM]	11.2µM*
CC1CCCN(CCCNC(=O)c2cc3c(s2)CN(C2CCCC2)C3)C1 (centres undefined)	i	9.2%	8.2%	i	-3.5%
CC(=O)c1cc(CN2CCOC(CCCc3ccccc3)C2)cs1 (centres undefined)	i	?	?	-5.4%	-26.8%
C=CCOC(=O)Nc1nc2c(s1)C[C@@H]1[C@](C)(CO)[C@H](O)CC[C@@]1(C)[C@@H]2CC(=O)NC1CCCCC1	i	?	-9.6%	?	?
O=C(O)c1ccc(-n2nc(-c3ccccc3O)nc2-c2ccccc2O)cc1	·	·	·	i	·
Cn1ccnc1CN1CCOc2cc([S+](=O)([O-])Nc3nncs3)ccc2C1	i	4.8%[172 µM]	4.6%[70.6 µM]	-8.8%[88.5 µM]	?
COc1ccccc1NC(=O)c1c(C)oc2c1CN(Cc1ccc(F)cc1)CC2	i	?	-1.1%	i	-23.9%
